# Compound activity deposited in PubChem BioAssay by National Center for Advancing Translational Sciences (NCATS).
# HPGD inh = qHTS Assay for Inhibitors of HPGD (15-Hydroxyprostaglandin Dehydrogenase). Potency, µM, inactives show top-dose activity change, negative = inhibition, hits mostly inhibitors. purified HPGD, NADH fluorescence kinetic, PGE2 substrate. 15-hydroxyprostaglandin dehydrogenase [NAD(+)] (Homo sapiens), P15428. 4.3% of 150,000 active. AID 894, 2007; further: potency means the concentration at half of the fitted maximal effect; on the % scale 0 is the no-effect control and ±100 the full control effect
#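 20 nM HPGD preincubated 15 min at room temperature with compound in 50 mM Tris-HCl pH 8, 0.01% Tween 20. Started with 1 mM NAD+ and 30 uM prostaglandin E2; NADH fluorescence (360/450 nm) read 5 times over 30-s intervals, last minus first.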
# HTT ATP protect = qHTS Multiplex Assay to Identify Dual Action Probes in a Cell Model of Huntington: Cytoprotection (ATP). Potency, µM (series often up to 56.4 µM), without a hit: cytoprotection (ATP increase), most hits filed as activators. 0.14% of 230,000 active. PC12 HTT-Q103 induced, cytoprotection, ATP luminescence, 40 h; active means well fitted curve in the direction sought with a large enough effect; inconclusive means small, poorly fitted or top-dose-only effect, or another doubt; inactive means no such curve, though single readings can be large; an effect the other way counts as inactive or inconclusive; further: potency means the concentration at half of the fitted maximal effect; % of control where 0% means no effect; nearly all actives have a fitted effect of over 45% in size
#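 ATP quantification (ATPlite) reports survival of PC12 cells in which tebufenozide, 100 nM final, switches on Htt exon 1 with 103 glutamines linked to GFP; compounds are titrated.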
# ALDH1A1 block = qHTS Assay for Inhibitors of Aldehyde Dehydrogenase 1 (ALDH1A1); 7.3% of 220,000 active; Aldehyde dehydrogenase 1A1 (Homo sapiens), P00352; AID 1030, 2008; Potency, µM (highest dose often 75.3 µM), for the others: at the highest dose activity, negative = inhibition, actives largely listed as inhibitors; Purified ALDH1A1, NADH fluorescence, propionaldehyde substrate;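 further: potency means the concentration at half of the fitted maximal effect; plate controls were no enzyme wells and a reference inhibitor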
# GoLoco inh red = qHTS Assay for Inhibitors of RGS12 GoLoco Motif Activity (Red Fluorophore). 0.44% of 230,000 active. Gai1:RGS12 GoLoco peptide FP, rhodamine, 10 min. AID 880, 2007. Potency, µM (titrated, usually from 61.6 µM), for the others: at the top dose activity, negative = inhibition, usual class: inhibitors; active means well fitted inhibition curve with a large enough effect, not every such curve was filed as active; inactive means no such curve, though single readings can be large or run the other way; further: potency means the concentration at half of the fitted maximal effect; on the % scale 0 is the no-effect control and ±100 the full control effect; nearly all actives have a fitted effect of over 30% in size
# Target sequence (P63096 whole entry, looked up): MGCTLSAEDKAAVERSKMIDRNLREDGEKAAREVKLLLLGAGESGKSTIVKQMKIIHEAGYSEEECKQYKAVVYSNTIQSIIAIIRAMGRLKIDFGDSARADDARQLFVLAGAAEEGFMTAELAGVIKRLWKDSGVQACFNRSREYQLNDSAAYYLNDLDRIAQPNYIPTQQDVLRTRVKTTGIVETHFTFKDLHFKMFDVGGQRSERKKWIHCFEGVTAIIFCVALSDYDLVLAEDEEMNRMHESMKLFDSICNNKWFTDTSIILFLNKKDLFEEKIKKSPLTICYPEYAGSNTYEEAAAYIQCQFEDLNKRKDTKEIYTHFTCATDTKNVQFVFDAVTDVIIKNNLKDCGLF
# HttQ103 aggreg = qHTS Multiplex Assay to Identify Dual Action Probes in a Cell Model of Huntington: Aggregate Formation (GFP). Potency, µM (top dose mostly 46.1 µM), inactives show at the highest dose activity change, negative = inhibition, actives largely listed as inhibitors. AID 1688, 2009. 1.1% of 220,000 active. PC12 HttQ103-GFP aggregates, Acumen cytometry, 40 h; active means well fitted curve in the direction sought with a large enough effect; inconclusive means small, poorly fitted or top-dose-only effect, or another doubt; inactive means no such curve, though single readings can be large; an effect the other way counts as inactive or inconclusive; further: potency means the concentration at half of the fitted maximal effect; on the % scale 0 is the no-effect control and ±100 the full control effect; nearly all actives have a fitted effect of over 60% in size
#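 PC12 cells stably carrying ecdysone-inducible HTT exon 1 Q103–GFP were induced with tebufenozide (100 nM final) and treated with library compounds in titration. GFP aggregates in lysates were counted by laser scanning cytometry.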
# PNC inhibitor = High Content Assay for Compounds that inhibit the Assembly of the Perinucleolar Compartment; activity change (PNC), negative = inhibition, % at 10 µM; 3.1% of 140,000 active; PC3M PTB-GFP, PNC prevalence imaging, 16 h; active compounds read low;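 active means readout at or below -70, meaning at least 70% loss of cells showing the perinucleolar compartment, a nuclear body marking cancer cells; inconclusive means readout between -30 and a set limit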;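 further: plate controls were DMSO wells for no effect and camptothecin positive control wells for full effect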
#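 Read-out is percentage of cells bearing a perinucleolar compartment, from automated 20x imaging of fixed, Hoechst-stained PC3M PTB-GFP cells. Cells were seeded 4 h, then exposed 16 h to compound (23 nl of library stock) in duplicate plates.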
# * marks the source's active call; other numbers are inactive results; ? = inconclusive; . = no result given; ! = not confirmed by another sample; [ ] = another dose, or the depositor's remark. Sampled rows, rich in hits. Any-hit rate of the full collection: about 11%. Unless noted, the call rests on the fitted dose curve; in most records, active means well fitted inhibition curve with a large enough effect (not every such curve was filed as active); inconclusive means small, poorly fitted or top-dose-only effect, or another doubt; inactive means no such curve, though single readings can be large or run the other way.
SMILES,HPGD inh,HTT ATP protect,ALDH1A1 block,GoLoco inh red,HttQ103 aggreg,PNC inhibitor
O=P(O)(O)CCP(=O)(O)O,-6%,-1%[10 µM],1%[13.5 µM],6%[14.2 µM],.,.
COCCN1C(=O)NC(=O)/C(=C\c2ccc(F)cc2)C1=O,.,-9%,10%,11%,11%,.
O=C1Nc2ccccc2C2(CCN(CCc3ccc(C(F)(F)F)cc3)CC2)O1,-8%,-74%,1%,15%,.,.
NCCc1cc(O)c(O)cc1O,-16%,-77%,-14%,25µM*,3%,.
C[C@@]12Cc3cnc(-c4ccccc4)nc3C[C@@H]1CC[C@@H]1[C@H]3CC[C@@](C)(O)[C@]3(C)CC[C@@H]12,-9%,-6%[10 µM],?,7%[14.2 µM],.,.
COc1ccc(/C=C2/C(=O)NC(=O)N(c3ccccc3)C2=O)cc1CN1C(=O)c2ccccc2C1=O,.,6%[10 µM],.,23%,-20%[9.22 µM],.
C[C@H]1CCCC(=O)CCC/C=C/c2cc(O)cc(O)c2C(=O)O1,14µM*!,-28%,14µM*,7%,-30%,?
COc1ccc(NC(=O)c2c(C)nn(Cc3ccccc3Cl)c2Cl)cc1Cl,-8%,-5%[1.9 µM],6%,7%,26%,?
COCCCOc1ccnc(CS(=O)c2nc3ccccc3[nH]2)c1C (centres undefined),?,-173%,6µM*,-10%,8%,.
O=c1[nH]c(=O)n(Cl)c(=O)n1Cl,.,14µM*,.,7%,2%,.
N#CCCCC[N+]12CN3CN(CN(C3)C1)C2,1%,-6%[10 µM],2%[13.5 µM],7%[14.2 µM],.,.
Cc1ccc(S(=O)(=O)N[C@@H](CCCCN)C(=O)CCl)cc1,?,-13%,8.9µM*,-12%,-8%,.
CC(C)[C@]1(NC(=O)[C@H]2C=C3c4cccc5[nH]cc(c45)C[C@H]3N(C)C2)O[C@@]2(O)[C@H]3CCCN3C(=O)[C@H](Cc3ccccc3)N2C1=O,.,6%,.,.,.,.
Nc1nc(N)c(Cn2ccnc2)c(=O)[nH]1,3%,1%[10 µM],0%[13.5 µM],0%[14.2 µM],.,.
O=C1CC(=O)N(c2ccc3c(c2)OCO3)C(=O)N1,-5%,17%[0.074 µM],-8%,-3%,8%,-95*
CC(C)=CCSc1nnc([C@@H](N)Cc2c[nH]c3ccccc23)o1,-7%,9%,?,6%,7%,13
NC(Cc1cc(O)c(O)cc1O)C(=O)O (centres undefined),4.5µM*,.,11µM*,14µM*,.,.
COc1cccc(-n2c(CN3CCN(C)CC3)nc3ccc([N+](=O)[O-])cc3c2=O)c1,28µM*,2%[10 µM],8%,21%,1%,12
CCNCC,-3%,28%,4%,9%,.,.
NC(=O)C1CCN(/C=C2\C(=O)NC(=O)N(Cc3ccco3)C2=O)CC1,.,3%[10 µM],.,1%,-5%[9.22 µM],.
Cc1cc[c]([Sb]2[O]C([C@H](O)[C@H](O)C(=O)O)[C@@H](CO)[O]2)cc1 (some centres undefined),1%,.,3%[13.5 µM],1%[14.2 µM],.,.
CCCCCCC[n+]1ccc(-c2cc[n+](CCCCCCC)cc2)cc1,-4%,0.89µM*!,-2%,7.9µM*!,?,?
CC1=NN(c2ccccc2)C(=O)[C@@H]1N=Nc1ccc([As](=O)(O)O)c(O)c1,-6%,-4%[10 µM],3.5µM*,-4%[14.2 µM],.,.
O=C(c1csc2c1CCCCC2)N1CCC2(CC1)OCCO2,?,-4%,8.9µM*,7%,22%,?
C[N+](C)(C)CC#CCOC(=O)Nc1cccc(Cl)c1,-12%,-7%,7.9µM*,13%,.,.
COc1ccc(N2C(=O)NC(=O)/C(=C/c3ccc(N4CCOCC4)cc3)C2=O)cc1,.,-52%,10µM*,83%,5%,.
